Values joined by “and” are separate entries in the source; they are usually repeats but may differ in a detail not shown here. Equal entries are not always repeated. Results filed as inconclusive are left out. A call without a number means that no potency is given here. Values without a mark were called inactive. Active and inactive are the calls of the source. Calls come from the whole dose curve; as a rule, active = well fitted curve in the direction sought with a large enough effect; inconclusive = small, poorly fitted or top-dose-only effect, or another doubt; inactive = no such curve, though single readings can be large; an effect the other way counts as inactive or inconclusive.
What was measured:
[1] = tested on: UISO; test: qHTS assay to identify novel small-molecules to repurpose for Merkel cell carcinoma treatment (AID 1296009); conditions: MCC and control cell lines, CellTiter-Glo viability, 72 h; series mostly up to 46 µM; note: nearly all actives have a fitted effect of over 60% in size
In short: (§1)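 Dose-response viability screen; 72 hr exposure at 37 degree celsius; CellTiter-Glo added, 10 min room temperature, luminescence read; RLUs scaled between no-cell and DMSO wells.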

[2] = tested on: WaGa; test: as above; conditions: MCC and control cell lines, CellTiter-Glo viability, 72 h; series mostly up to 46 µM
In short: as §1

[3] = tested on: C33A; test: Primary qHTS to identify gynecologic anti-cancer compounds using libraries of approved drugs and bioactive compounds (AID 1345084); conditions: Gynecologic cancer cell panel viability, ATPlite luminescence, 48 h; series mostly up to 57.5 µM; note: nearly all actives have a fitted effect of over 55% in size; note: potency is the fitted concentration of half-maximal effect
In short: (§2)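 Cells, 1,000 per well, were allowed to settle for 16 h at 37 C before compound addition. Five concentrations were tested for 48 h, and viability was read by ATPlite luminescence after 15 min at room temperature.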

[4] = tested on: CAOV3; test: as above; conditions: Gynecologic cancer cell panel viability, ATPlite luminescence, 48 h; series mostly up to 57.5 µM
In short: as §2

[5] = tested on: Es-2; test: as above; conditions: Gynecologic cancer cell panel viability, ATPlite luminescence, 48 h; series mostly up to 57.5 µM
In short: as §2

[6] = tested on: HeLa; test: as above; conditions: Gynecologic cancer cell panel viability, ATPlite luminescence, 48 h; series mostly up to 57.5 µM
In short: as §2

[7] = tested on: Hek293T; test: as above; conditions: Gynecologic cancer cell panel viability, ATPlite luminescence, 48 h, control line for the selectivity index; series mostly up to 57.5 µM
In short: as §2

[8] = tested on: JEG-3; test: as above; conditions: Gynecologic cancer cell panel viability, ATPlite luminescence, 48 h; series mostly up to 57.5 µM
In short: as §2

[9] = tested on: OV90; test: as above; conditions: Gynecologic cancer cell panel viability, ATPlite luminescence, 48 h; series mostly up to 57.5 µM
In short: as §2

[10] = tested on: PA-1; test: as above; conditions: Gynecologic cancer cell panel viability, ATPlite luminescence, 48 h; series mostly up to 57.5 µM
In short: as §2

[11] = tested on: SKOV3; test: as above; conditions: Gynecologic cancer cell panel viability, ATPlite luminescence, 48 h; series mostly up to 57.5 µM
In short: as §2

[12] = tested on: Tov-21-G; test: as above; conditions: Gynecologic cancer cell panel viability, ATPlite luminescence, 48 h; series mostly up to 57.5 µM
In short: as §2

[13] = tested on: Tov112D; test: as above; conditions: Gynecologic cancer cell panel viability, ATPlite luminescence, 48 h; series mostly up to 57.5 µM
In short: as §2

[14] = Drug repurposing screens with cells derived from glioblastoma tumor samples (AID 1345199); conditions: GBM patient neurospheres viability, ATP luminescence, 48 h; note: nearly all actives have a fitted effect of over 40% in size; note: potency is the fitted concentration of half-maximal effect
In short: (§3)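 Primary testing used CD133+ neurospheres from four GBM patients, seven concentrations, 48 h exposure and ATP-based viability; confirmation added three slower-growing patient lines.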

[15] = tested on: astro; test: as above; conditions: viability, ATP luminescence, 48 h; series mostly up to 45.9 µM
In short: as §3

[16] = tested on: CASKI; test: Primary qHTS to identify gynecologic anti-cancer compounds using libraries of approved drugs and bioactive compounds (AID 1345084); conditions: Gynecologic cancer cell panel viability, ATPlite luminescence, 48 h; series mostly up to 57.5 µM; note: nearly all actives have a fitted effect of over 55% in size; note: potency is the fitted concentration of half-maximal effect
In short: as §2

[17] = at 45.9 µM (top of the series), tumour line B
[18] = at 45.9 µM (top of the series), tumour line D
[19] = at 46 µM (top of the series), tumour line A
[20] = at 46.1 µM (top of the series), tumour line C

N=c1nc(N2CCCCC2)cc(N)n1O
Potency [1]: inactive | Potency [2]: inactive | Potency [3]: inactive | Potency [4]: inactive | Potency [5]: inactive | Potency [6]: inactive | Potency [7]: inactive | Potency [8]: inactive | Potency [9]: inactive | Potency [10]: inactive | Potency [11]: inactive | Potency [12]: inactive | Potency [13]: inactive | activity, negative = cell killing [14, 17]: -6.91% | activity, negative = cell killing [14, 18]: -11% | activity, negative = cell killing [14, 19]: -16.6% | Potency [15]: inactive

CN(C(=O)c1ccc(F)cc1C(F)(F)F)C1CCN(c2nnc(-c3ccnn3C)c3ccccc23)CC1
Potency [1]: inactive | Potency [2]: inactive | Potency [3]: inactive | Potency [16]: inactive | Potency [5]: inactive | Potency [6]: inactive | Potency [7]: inactive | Potency [8]: inactive | Potency [9]: inactive | Potency [10]: inactive | Potency [11]: inactive | Potency [12]: inactive | Potency [13]: inactive

Clc1cccc(Cl)c1NC1=NCCN1
Potency [1]: inactive | Potency [2]: inactive | Potency [3]: inactive | Potency [16]: inactive | Potency [5]: inactive | Potency [6]: inactive | Potency [7]: inactive | Potency [8]: inactive | Potency [9]: inactive | Potency [10]: inactive | Potency [11]: inactive | Potency [12]: inactive | Potency [13]: inactive | activity, negative = cell killing [14, 17]: 5.06% | activity, negative = cell killing [14, 18]: -7.27% | activity, negative = cell killing [14, 19]: -29.3% | activity, negative = cell killing [14, 20]: 0.125% | Potency [15]: inactive

COc1ccc(CCN2CCN(CCCc3ccccc3)CC2)cc1OC
Potency [1]: inactive | Potency [2]: inactive | Potency [3]: inactive | Potency [4]: inactive | Potency [16]: inactive | Potency [5]: inactive | Potency [6]: inactive | Potency [7]: inactive | Potency [8]: inactive | Potency [9]: inactive | Potency [10]: inactive | Potency [11]: inactive | Potency [13]: inactive

Cc1ccc(N(CC2=NCCN2)c2cccc(O)c2)cc1
Potency [1]: inactive | Potency [2]: inactive | Potency [3]: inactive | Potency [4]: inactive | Potency [16]: inactive | Potency [5]: inactive | Potency [6]: inactive | Potency [7]: inactive | Potency [8]: inactive | Potency [9]: inactive | Potency [10]: inactive | Potency [11]: inactive | Potency [12]: inactive | activity, negative = cell killing [14, 17]: -13.6% | activity, negative = cell killing [14, 20]: -7.27% | Potency ([14]; tumour line A): 14.1 µM (active) | Potency [15]: inactive

CN(C)c1ccc(C2Nc3ccc4ccccc4c3C3=C2C(=O)CC(C)(C)C3)cc1Br (centres undefined)
Potency [1]: inactive | Potency [2]: inactive | Potency [3]: inactive | Potency [4]: inactive | Potency [16]: inactive | Potency [5]: inactive | Potency [6]: inactive | Potency [7]: inactive | Potency [8]: inactive | Potency [9]: inactive | Potency [10]: inactive | Potency [11]: inactive | Potency [13]: inactive

CCCc1nc2c(C)cc(-c3nc4ccccc4n3C)cc2n1Cc1ccc(-c2ccccc2C(=O)O)cc1
Potency [1]: inactive | Potency [2]: inactive | Potency [3]: inactive | Potency [16]: inactive | Potency [5]: inactive | Potency [6]: inactive | Potency [7]: inactive | Potency [8]: inactive | Potency [9]: inactive | Potency [10]: inactive | Potency [11]: inactive | Potency [12]: inactive | Potency [13]: inactive | activity, negative = cell killing [14, 17]: -13.6% | activity, negative = cell killing [14, 18]: -10.2% | activity, negative = cell killing [14, 19]: -16.9% | activity, negative = cell killing [14, 20]: -10.7% | Potency [15]: inactive

Nc1nc2ccc(OC(F)(F)F)cc2s1
Potency [1]: inactive | Potency [2]: inactive | Potency [3]: inactive | Potency [4]: inactive | Potency [16]: inactive | Potency [5]: inactive | Potency [8]: inactive | Potency [9]: inactive | Potency [11]: inactive | activity, negative = cell killing [14, 20]: 16.9% | Potency [15]: inactive

CCCCNc1cc(C(=O)O)cc(S(N)(=O)=O)c1Oc1ccccc1
Potency [1]: inactive | Potency [2]: inactive | Potency [3]: inactive | Potency [4]: inactive | Potency [16]: inactive | Potency [5]: inactive | Potency [6]: inactive | Potency [8]: inactive | Potency [9]: inactive | Potency [10]: inactive | Potency [11]: inactive | Potency [12]: inactive | Potency [13]: inactive | activity, negative = cell killing ([14]; at 21.2 µM (top of the series), tumour line D): -6.33% | activity, negative = cell killing ([14]; at 21.3 µM (top of the series), tumour line A): -23.2% | Potency [15]: inactive

Cn1cnc2c(F)c(Nc3ccc(Br)cc3Cl)c(C(=O)NOCCO)cc21
Potency [1]: inactive | Potency [2]: inactive | Potency [3]: inactive | Potency [4]: inactive | Potency [16]: inactive | Potency [6]: inactive | Potency [7]: inactive | Potency [8]: inactive | Potency [9]: 1.58 µM (active) | Potency [10]: inactive | Potency [11]: inactive | Potency [13]: inactive

c1ccc([C@H]2CN3CCSC3=N2)cc1
Potency [1]: inactive | Potency [2]: inactive | Potency [3]: inactive | Potency [16]: inactive | Potency [5]: inactive | Potency [6]: inactive | Potency [7]: inactive | Potency [8]: inactive | Potency [9]: inactive | Potency [10]: inactive | Potency [11]: inactive | Potency [12]: inactive | Potency [13]: inactive | activity, negative = cell killing [14, 17]: -5.9% | activity, negative = cell killing [14, 18]: -15.5% | activity, negative = cell killing [14, 20]: -7.79% | Potency ([14]; tumour line A): 15.8 µM (active) | Potency [15]: inactive

Cc1cnc(NC(=O)C2=C(O)c3ccccc3S(=O)(=O)N2C)s1
Potency [1]: inactive | Potency [2]: inactive | Potency [3]: inactive | Potency [16]: inactive | Potency [5]: inactive | Potency [6]: inactive | Potency [7]: inactive | Potency [8]: inactive | Potency [9]: inactive | Potency [10]: inactive | Potency [11]: inactive | Potency [12]: inactive | Potency [13]: inactive | activity, negative = cell killing [14, 17]: -11.1% and -5.23% | activity, negative = cell killing [14, 18]: 7.55% and -2.79% | activity, negative = cell killing [14, 19]: -27.8% | activity, negative = cell killing [14, 20]: 4.05% and -0.835% | Potency [15]: inactive

Reference: PubChem BioAssay (NCATS)
